# About 83,000 compounds went through this panel and 20% of them were active in at least one assay; those are over-represented in the sample as a whole.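 Assay: single dose, 48 h. Readout: percent growth (0 = no net growth; negative = cell death). Active: <10.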 A number with no mark means an inactive call. Activity calls are given as the source filed them.
# What was measured:
# Test in all cases: NCI-60 one-dose screen, 48 h (100 = growth as untreated, 0 = no growth, -100 = all killed)
# HCT-15 colon = conditions: 10 µM unless noted
# HT29 colon = conditions: 10 µM unless noted
# SNB-75 CNS = conditions: 10 µM unless noted
# SNB-19 CNS = conditions: 10 µM unless noted
# U251 CNS = conditions: 10 µM unless noted
# SK-MEL-5 melanoma = conditions: 10 µM unless noted
# UACC-62 melanoma = conditions: 10 µM unless noted
# LOX IMVI melanoma = conditions: 10 µM unless noted
# SK-MEL-28 melanoma = conditions: 10 µM unless noted
# SK-MEL-2 melanoma = conditions: 10 µM unless noted
# EKVX NSCLC = conditions: 10 µM
# SN12C renal = conditions: 10 µM unless noted
# UO-31 renal = conditions: 10 µM unless noted
# TK-10 renal = conditions: 10 µM unless noted
# ACHN renal = conditions: 10 µM unless noted
# CAKI-1 renal = conditions: 10 µM unless noted
# PC-3 prostate = conditions: 10 µM unless noted
# A498 renal = conditions: 10 µM unless noted
# CCRF-CEM leukemia = conditions: 10 µM
# MOLT-4 leukemia = conditions: 10 µM unless noted
Compound,growth (HCT-15 colon),growth (HT29 colon),growth (SNB-75 CNS),growth (SNB-19 CNS),growth (U251 CNS) [%],growth (SK-MEL-5 melanoma),growth (UACC-62 melanoma),growth (LOX IMVI melanoma),growth (SK-MEL-28 melanoma),growth (SK-MEL-2 melanoma),growth (EKVX NSCLC),growth (SN12C renal),growth (UO-31 renal),growth (TK-10 renal),growth (ACHN renal),growth (CAKI-1 renal),growth (PC-3 prostate),growth (A498 renal),growth (CCRF-CEM leukemia),growth (MOLT-4 leukemia)
CC[C@@H](C)/C=C(C)/C=C/C(=O)c1c(O)c(-c2ccc(OC(=O)[C@@]34CC[C@@](C)(C(=O)O3)C4(C)C)cc2)cn(O)c1=O,27%,59.7%,30.6%,36.8%,15.7,-4% (active),5.24% (active),0.589% (active),26.8%,17.8%,22.3%,30.4%,-26.4% (active),44.9%,9.64% (active),-27% (active),,,,
OCC(O)C(O)CC1SCCS1 (configuration not stated),104%,101%,94.7%,94.8%,99.9,,97.7%,91.8%,110%,107%,97.2%,97.9%,78%,96.5%,103%,98%,102%,101%,90.6%,84.8%
COc1ccc(/C=N/c2cc(C(C)(C)C)nn2-c2ccccc2)cc1,86.8%,99.9%,114%,94.6%,97.9,98%,86.7%,99.8%,111%,124%,104%,102%,94.5%,117%,95.7%,,,103%,,96%
CCOC(=O)c1sc(NS(=O)(=O)c2ccccc2)nc1C,115%,124%,97.9%,107%,109,99.3%,103%,105%,123%,2.52% (active),116%,100%,87%,163%,123%,124%,,114%,103%,75.6%
Ic1ccc(SSc2ccc(I)cc2)cc1,99.5%,95.3%,88.4%,94.6%,67.8,,97.8%,0.697% (active),108%,105%,99.9%,71.3%,60.5%,84.4%,113%,,58.5%,,17%,32%
O=C(NCCO)C(F)(F)F,96.9%,104%,101%,94.6%,97.1,,102%,103%,111%,105%,,102%,94.2%,102%,101%,95.9%,103%,107%,,99.3%
Cc1nc(N)sc1C(=O)NCCO,108%,112%,105%,101%,106,103%,93.8%,104%,113%,12.8%,113%,101%,80.2%,112%,103%,129%,,119%,60.6%,155%
CC(=O)/C(=C\c1c(-c2ccccc2)[nH]c2ccccc12)S(=O)(=O)c1ccccc1,13.5%,11.3%,-23.1% (active),53.7%,17.5,9.11% (active),13.6%,-33.3% (active),26.8%,-27.9% (active),27.9%,5.37% (active),14%,10.2%,28.2%,,,41.4%,,-35.5% (active)
CC1=NN(c2cccc(Cl)c2)C(=O)/C1=C\c1cn(-c2nc(N3CCOCC3)nc(N3CCOCC3)n2)c2ccccc12,107%,95.4%,86.4%,103%,110,,103%,95.7%,116%,110%,105%,104%,83.3%,93.4%,103%,,93%,116%,100%,106%
COc1cc(OC)cc(-c2ccc(-c3ccc(C(=N)N)cc3)s2)c1,-79.6% (active),-68.8% (active),-94.9% (active),-71.8% (active),,-100% (active),-85.1% (active),-86.3% (active),-87.7% (active),-58.3% (active),-83.6% (active),-76.9% (active),-78% (active),-83.7% (active),-90% (active),-93.7% (active),-94.7% (active),-92% (active),-59.7% (active),-48.8% (active)
CC(C)(C)C(=O)CCCCCCCC/C=C/CCCC(O)c1ccco1 (configuration not stated),118%,107%,101%,,105,107%,95.2%,102%,106%,105%,102%,110%,98.3%,105%,120%,110%,102%,109%,-44.3% (active),76.1%
Nc1ncn([C@@H]2O[C@H](CO)[C@@H](O)C2(F)F)c(=O)n1,52.2%,70.1%,65%,58.9%,,70.8%,47.3%,34.5%,78.5%,104%,86.1%,51.7%,39%,91.1%,7.28% (active),27.9%,63.6%,38%,23.7%,35.6%
COc1nc(OC)nc(-c2cc(-c3cc(OC)c(OC)c(OC)c3)no2)n1,103%,100%,97.2%,96.9%,,88.2%,97.6%,104%,115%,108%,103%,94.6%,71.3%,101%,108%,96.1%,86.3%,82.5%,91.3%,92.6%
CCCCCCC(C(=O)OCC)(C(=O)OCC)C1CCCCCC1,97.5%,98.1%,83.7%,99.2%,,100%,101%,,106%,114%,,101%,90.6%,102%,101%,89.9%,102%,96.7%,,104%
CCOC(=O)c1c(C)oc2ncnc(Nc3ccc(NC(=O)Nc4cccc(Cl)c4)cc3)c12,59%,37.1%,70.6%,84.7%,,53%,69.1%,64.1%,61.8%,72.7%,72.3%,74%,50.4%,79.2%,57.5%,90.8%,41.2%,,31.5%,49.3%
CCCC(=O)NNc1[nH]c(-c2ccc(OC)cc2)cc1C(=O)OCC,100%,110%,122%,,104,111%,99.6%,103%,120%,94.6%,108%,110%,85.8%,-16.1% (active),73.1%,91.1%,106%,95.8%,5.87% (active),3.23% (active)
COc1nc(OC)nc(-c2cc(C(=O)c3ccc(Br)cc3)n3cc(C)cc(C)c23)n1,90.7%,74.9%,-32.2% (active),28.9%,,87.8%,92.1%,3.88% (active),84.7%,68.1%,68.1%,48%,71%,82.1%,18.5%,64.8%,72.5%,71.3%,83.8%,96.6%

# From PubChem BioAssay (NCI)
